Molecules are shown by their SMILES. Records with an inconclusive call do not appear. Active and inactive are the calls of the source. How the source made its calls, unless noted: active means hit-call score of the fitted dose curve at least 0.9, where 1 is the maximum; inconclusive means response in the unintended direction; inactive means score below 0.9.

The text below walks through data of PubChem BioAssay (EPA / NIEHS).

A short description of assay [1]: ATG_TCF_b_cat_CIS: Attagene CIS-FACTORIAL HepG2 Assay for human T-Cell-Factor with beta-catenin (TCF/b-cat) (AID 2282965; active means hit-call score of the fitted dose curve at least 0.9, where 1 is the maximum; inactive means score below 0.9). The settings on record: HepG2 TCF/beta-catenin cis-reporter transcription, actives raise or lower the signal. In outline:
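Endogenous transcription factor activity is captured through cis-promoter reporter constructs transiently introduced into human HepG2 liver cells. Induced reporter mRNA is measured after 24 h and fitted bidirectionally relative to DMSO.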

Assay [2] in a line: ATG_TAL_CIS: Attagene CIS-FACTORIAL HepG2 Assay for human TAL Basal Promoter (AID 2282966; active means hit-call score of the fitted dose curve at least 0.9, where 1 is the maximum; inactive means score below 0.9;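 further: background control endpoint measuring basal TAL promoter reporter mRNA not a specific factor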). The settings on record: HepG2 Attagene cis-factorial TAL promoter reporter; actives raise or lower the signal. An outline of the steps:
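Fluorescence of labelled reporter cDNA fragments, resolved by capillary electrophoresis, gave the readout. Human HepG2 liver cells carried transiently transfected cis-element reporter units and were treated for 24 hours; activity was fitted bidirectionally against DMSO.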

Assay [3] can be described thus: ATG_TGFb_CIS: Attagene CIS-FACTORIAL HepG2 Assay for human Transforming Growth Factor (TGF) (AID 2282967; active means hit-call score of the fitted dose curve at least 0.9, where 1 is the maximum; inactive means score below 0.9). As to conditions: HepG2 Attagene CIS TGFb reporter, mRNA transcription; actives raise or lower the signal. An outline of the steps: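 Transcript-level reporter readout: HepG2 transfectants, 24 h exposure, RNA to cDNA, reporter-specific PCR, fluorescent primer extension, capillary sizing against ROX standards. Gain- or loss-of-signal relative to DMSO.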

A short description of assay [4]: ATG_VDRE_CIS: Attagene CIS-FACTORIAL HepG2 Assay for human Vitamin D Receptor Element (VDRE) (AID 2282968; active means hit-call score of the fitted dose curve at least 0.9, where 1 is the maximum; inactive means score below 0.9). As to conditions: HepG2 VDRE cis-reporter transcription, actives raise or lower the signal. In outline: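 Reporter mRNA induction, quantified by capillary electrophoresis of fluorescently labelled RT-PCR products, was read 24 h after dosing HepG2 cells carrying transiently transfected cis-regulated reporter units; gain or loss relative to DMSO.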

In assay [5] the target is Nuclear receptor subfamily 1 group I member 3 (Homo sapiens) (UniProt Q14994). In words: ATG_CAR_TRANS: Attagene TRANS-FACTORIAL HepG2 Assay for human Constitutive Androstane Receptor (CAR) (AID 2282969).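 Further: activators raise reporter mRNA above DMSO so AC50 marks induction.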 The settings on record: HepG2 Attagene TRANS-FACTORIAL CAR reporter. In outline:
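Readout is reporter mRNA induction, quantified by fluorescent primer extension and capillary electrophoresis after RT-PCR. Cells were HepG2 transiently carrying chimeric NR-Gal4 constructs with GAL4-UAS reporters, treated for 24 h; activity scored upward from DMSO.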

For assay [6], the target named is Steroid hormone receptor ERR1 (Homo sapiens) (UniProt P11474). The assay can be described thus: ATG_ERRa_TRANS: Attagene TRANS-FACTORIAL HepG2 Assay for human Estrogen-Related Receptor alpha (ERRa) (AID 2282971). As to conditions: HepG2 Attagene TRANS reporter, ERRa transactivation. In outline: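 Reporter transcript induction was quantified by RT-PCR and capillary electrophoresis of FAM-labelled, HpaI-cut products after 24 h treatment of HepG2 cells carrying transiently transfected GAL4-UAS reporter units and an exogenous ERRa-Gal4 fusion; activity scored as increase over DMSO.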
Chain of Steroid hormone receptor ERR1 (Homo sapiens) (P11474 whole entry, looked up, the tested form may be a part): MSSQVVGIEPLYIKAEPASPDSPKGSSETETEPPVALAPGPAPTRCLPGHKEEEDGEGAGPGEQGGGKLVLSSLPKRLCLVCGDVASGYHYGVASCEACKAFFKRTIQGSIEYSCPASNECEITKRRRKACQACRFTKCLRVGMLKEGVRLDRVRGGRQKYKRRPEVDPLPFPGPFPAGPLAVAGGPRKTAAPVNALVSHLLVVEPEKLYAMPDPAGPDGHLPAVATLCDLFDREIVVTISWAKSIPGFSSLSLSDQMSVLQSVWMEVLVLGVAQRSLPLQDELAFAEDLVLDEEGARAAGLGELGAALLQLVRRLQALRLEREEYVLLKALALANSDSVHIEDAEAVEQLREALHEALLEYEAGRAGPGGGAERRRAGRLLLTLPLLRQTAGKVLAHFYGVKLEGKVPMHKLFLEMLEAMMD

Assay [7] deals with X-box-binding protein 1 (Homo sapiens) (UniProt P17861). The assay can be described thus: ATG_Xbp1_CIS: Attagene CIS-FACTORIAL HepG2 Assay for human X-box Binding Protein 1 (XBP1) (AID 2282972; active means hit-call score of the fitted dose curve at least 0.9, where 1 is the maximum; inactive means score below 0.9). As to conditions: HepG2 XBP1 cis-element reporter, Attagene multiplex; actives raise or lower the signal. An outline of the steps:
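HepG2 cells transiently transfected with multiple cis-element reporter units report endogenous TF activity; 24 h exposure, then reporter mRNA measured by RT-PCR, 6-FAM labelling, HpaI digestion and capillary electrophoresis. Bidirectional fitting versus DMSO.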

The nature of assay [8]: ATG_GAL4_TRANS: Attagene TRANS-FACTORIAL HepG2 Assay for GAL4 (Internal Marker) (AID 2282976). As to conditions: HepG2 Attagene TRANS GAL4 internal marker reporter. An outline of the steps:
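First, HepG2 cells were transfected with reporter units under GAL4-UAS control. Next, they were treated with chemical for 24 h. Finally, RNA was reverse-transcribed, PCR-amplified, FAM-labelled and resolved by capillary electrophoresis, with induction scored against DMSO.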

Assay [9] addresses Glucocorticoid receptor (Homo sapiens) (UniProt P04150). In words: ATG_GR_TRANS: Attagene TRANS-FACTORIAL HepG2 Assay for human Glucocorticoid Receptor (GR) (AID 2282978).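 Further: activators score as hits since higher reporter transcript over DMSO is fitted.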 As to conditions: HepG2 Attagene TRANS GR reporter, mRNA transcription. In outline:
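After 24 h incubation with test chemical, transfected HepG2 cells were lysed for RNA; reporter cDNA was amplified, FAM-labelled, HpaI-digested and sized on a capillary analyser. Signal gain relative to DMSO was scored.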

Assay [10] has as its target Bile acid receptor (Homo sapiens) (UniProt Q96RI1). The assay can be described thus: ATG_FXR_TRANS: Attagene TRANS-FACTORIAL HepG2 Assay for Farnesoid X Receptor (FXR) (AID 2282979).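 Further: hits raise reporter mRNA above DMSO so AC50 marks FXR activation.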 As to conditions: HepG2 Attagene TRANS FXR-GAL4 reporter transcription. An outline of the steps:
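Transient transfection of HepG2 with multiplexed GAL4-UAS reporter units; exogenous FXR-GAL4 chimera. Dose 24 h → TriZol RNA → oligo(dT) RT → PCR, 6-FAM primer extension, HpaI cut → CE. Gain vs DMSO.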

Assay [11] has as its target Hepatocyte nuclear factor 4-alpha (Homo sapiens) (UniProt P41235). The assay can be described thus: ATG_HNF4a_TRANS: Attagene TRANS-FACTORIAL HepG2 Assay for human Hepatocyte Nuclear Factor 4 alpha (HNF4a) (AID 2282982). As to conditions: HepG2 HNF4a transactivation reporter, mRNA readout. In outline:
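Readout is fluorescent reporter-transcript fragments resolved by capillary electrophoresis after RT-PCR from HepG2 cells dosed for 24 h. Cells carried transfected GAL4-UAS reporter constructs measuring exogenous NR-GAL4 chimera activity; DMSO served as baseline.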

Assay [12] concerns the target Nuclear receptor subfamily 4 group A member 2 (Homo sapiens) (UniProt P43354). The assay can be described thus: ATG_NURR1_TRANS: Attagene TRANS-FACTORIAL HepG2 Assay for human Nuclear Receptor Related Protein 1 (NURR1) (AID 2282985). The settings on record: HepG2 Attagene TRANS reporter, mRNA readout. An outline of the steps: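 Transient transfection of HepG2, human liver cells, with multiple GAL4-UAS reporter transcription units. Cells dosed 24 h, RNA isolated, reverse-transcribed, PCR-amplified, FAM-labelled, HpaI-digested, sized by capillary electrophoresis. DMSO served as negative control.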

Assay [13] addresses Transcriptional activator Myb (Homo sapiens) (UniProt P10242). In words: ATG_Myb_CIS: Attagene CIS-FACTORIAL HepG2 Assay for human Myeloblastosis (Myb) Proto-Oncogene Transcription Factor (AID 2282986; active means hit-call score of the fitted dose curve at least 0.9, where 1 is the maximum; inactive means score below 0.9). The settings on record: HepG2 Attagene CIS-FACTORIAL Myb reporter transcription; actives raise or lower the signal. An outline of the steps: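 After 24 h of compound dosing, total RNA from transfected HepG2 cells is reverse-transcribed and the reporter sequences amplified, labeled and separated by capillary electrophoresis. Values come from bidirectional fitting against DMSO.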

The target of assay [14] is Estrogen receptor (Homo sapiens) (UniProt P03372). The assay can be described thus: ATG_ERa_TRANS: Attagene TRANS-FACTORIAL HepG2 Assay for human Estrogen Receptor alpha (ERa) (AID 2282970). The settings on record: HepG2 Attagene TRANS ERa GAL4 reporter, mRNA. In outline: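 Human liver HepG2, transient transfection of multiple GAL4-UAS reporter units; TRANS format (exogenous NR-Gal4 chimera). 24 h dosing. Readout: reporter mRNA, RT-PCR, 6-FAM primer extension, HpaI digest, capillary electrophoresis. Positive direction vs DMSO.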
Chain of Estrogen receptor (Homo sapiens) (P03372 whole entry, looked up, the tested form may be a part): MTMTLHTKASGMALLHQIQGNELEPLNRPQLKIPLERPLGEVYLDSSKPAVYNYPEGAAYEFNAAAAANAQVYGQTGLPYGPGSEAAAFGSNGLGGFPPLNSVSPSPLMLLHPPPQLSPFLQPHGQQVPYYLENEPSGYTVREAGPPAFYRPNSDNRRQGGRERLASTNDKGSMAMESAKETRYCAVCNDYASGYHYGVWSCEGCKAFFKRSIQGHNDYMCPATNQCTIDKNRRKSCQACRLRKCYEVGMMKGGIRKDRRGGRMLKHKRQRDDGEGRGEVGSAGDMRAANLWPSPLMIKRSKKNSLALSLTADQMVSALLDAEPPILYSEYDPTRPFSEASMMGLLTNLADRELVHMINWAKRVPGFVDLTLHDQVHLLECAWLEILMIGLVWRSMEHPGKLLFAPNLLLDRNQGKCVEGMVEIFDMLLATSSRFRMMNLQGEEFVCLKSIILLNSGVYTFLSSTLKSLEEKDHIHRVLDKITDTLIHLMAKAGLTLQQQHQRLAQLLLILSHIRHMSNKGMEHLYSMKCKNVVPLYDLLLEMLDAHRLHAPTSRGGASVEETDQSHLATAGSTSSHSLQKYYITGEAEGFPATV

The nature of assay [15]: ATG_M_19_TRANS: Attagene TRANS-FACTORIAL HepG2 Assay for M19 Transcription Factor (Internal Marker) (AID 2282974). As to conditions: HepG2 Attagene TRANS-FACTORIAL M19 internal marker reporter. An outline of the steps:
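Transfected HepG2 (GAL4-UAS MRTUs), 24 h compound, TriZol RNA, DNase-treated RT, reporter PCR, FAM label, HpaI digest, CE fluorescence; gain vs DMSO.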

The nature of assay [16]: ATG_M_32_TRANS: Attagene TRANS-FACTORIAL HepG2 Assay for M32 Transcription Factor (Internal Marker) (AID 2282984).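 Further: transcript level of a background control reporter unit measured by RT-PCR and capillary electrophoresis.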 As to conditions: HepG2 Attagene TRANS M32 internal marker reporter. In outline: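 Measures reporter mRNA induction in human HepG2 liver cells after 24 h chemical treatment. Transcripts from transiently transfected GAL4-UAS reporter units are amplified, fluorescently labelled and sized by capillary electrophoresis; gain of signal relative to DMSO.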

In assay [17] the target is Estrogen-related receptor gamma (Homo sapiens) (UniProt P62508). In words: ATG_ERRg_TRANS: Attagene TRANS-FACTORIAL HepG2 Assay for human Estrogen-Related Receptor gamma (ERRg) (AID 2282977).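 Further: hits increase reporter signal over DMSO so potencies reflect activators.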 The settings on record: HepG2 Attagene TRANS reporter, ERRg transactivation. An outline of the steps: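 Transfect HepG2 with multiple GAL4-UAS reporter transcription units; dose chemicals 24 h; isolate RNA, reverse-transcribe with oligo(dT), PCR-amplify, label with 6-FAM, digest with HpaI; size fragments by capillary electrophoresis. DMSO serves as negative control.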

Assay [18] deals with Oxysterols receptor LXR-alpha (Homo sapiens) (UniProt Q13133). In words: ATG_LXRa_TRANS: Attagene TRANS-FACTORIAL HepG2 Assay for human Liver X Receptor alpha (LXRa) (AID 2282980). As to conditions: HepG2 Attagene TRANS reporter, LXRa transactivation. An outline of the steps: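 Transfect HepG2 with GAL4-UAS multiplex reporter constructs (TRANS format, chimeric receptor-GAL4); treat 24 h; extract RNA, reverse-transcribe, PCR-amplify, FAM-label, HpaI-digest; resolve fragments by capillary electrophoresis. Upward response vs DMSO.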
Chain of Oxysterols receptor LXR-alpha (Homo sapiens) (Q13133 whole entry, looked up, the tested form may be a part): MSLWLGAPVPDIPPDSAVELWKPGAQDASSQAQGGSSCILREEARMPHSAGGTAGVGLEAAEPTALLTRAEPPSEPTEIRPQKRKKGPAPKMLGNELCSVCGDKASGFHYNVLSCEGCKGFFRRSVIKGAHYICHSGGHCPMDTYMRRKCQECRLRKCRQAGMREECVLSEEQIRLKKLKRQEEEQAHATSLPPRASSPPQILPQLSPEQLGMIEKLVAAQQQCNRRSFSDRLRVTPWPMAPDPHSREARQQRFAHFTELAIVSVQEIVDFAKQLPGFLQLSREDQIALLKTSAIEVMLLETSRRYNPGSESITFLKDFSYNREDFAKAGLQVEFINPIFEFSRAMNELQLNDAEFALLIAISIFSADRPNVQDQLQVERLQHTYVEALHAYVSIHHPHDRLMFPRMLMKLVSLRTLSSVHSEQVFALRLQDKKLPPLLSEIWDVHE

Assay [19] has as its target Oxysterols receptor LXR-beta (Homo sapiens) (UniProt P55055). The assay can be described thus: ATG_LXRb_TRANS: Attagene TRANS-FACTORIAL HepG2 Assay for human Liver X Receptor beta (LXRb) (AID 2282981). As to conditions: HepG2 Attagene TRANS GAL4-LXRb reporter, mRNA. An outline of the steps:
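Transient transfection HepG2 (multiplexed RTUs, GAL4-UAS); NR-Gal4 chimera; 24 h exposure; RNA → RT-PCR → 6-FAM primer extension → HpaI → CE; increase vs DMSO.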

A short description of assay [20]: ATG_M_06_TRANS: Attagene TRANS-FACTORIAL HepG2 Assay for M06 Transcription Factor (Internal Marker) (AID 2282983).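 Further: reporter transcript level by RT-PCR then capillary electrophoresis fluorescence.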 As to conditions: HepG2 Attagene TRANS M06 internal marker reporter. In outline: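 Transfect HepG2 with MRTUs → dose compounds 24 h → isolate RNA, oligo(dT) RT → PCR with reporter primers → 6-FAM primer extension → HpaI digest → CE fragment analysis. Positive direction vs DMSO.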

Chain of Nuclear receptor subfamily 4 group A member 2 (Homo sapiens) (P43354 whole entry, looked up, the tested form may be a part): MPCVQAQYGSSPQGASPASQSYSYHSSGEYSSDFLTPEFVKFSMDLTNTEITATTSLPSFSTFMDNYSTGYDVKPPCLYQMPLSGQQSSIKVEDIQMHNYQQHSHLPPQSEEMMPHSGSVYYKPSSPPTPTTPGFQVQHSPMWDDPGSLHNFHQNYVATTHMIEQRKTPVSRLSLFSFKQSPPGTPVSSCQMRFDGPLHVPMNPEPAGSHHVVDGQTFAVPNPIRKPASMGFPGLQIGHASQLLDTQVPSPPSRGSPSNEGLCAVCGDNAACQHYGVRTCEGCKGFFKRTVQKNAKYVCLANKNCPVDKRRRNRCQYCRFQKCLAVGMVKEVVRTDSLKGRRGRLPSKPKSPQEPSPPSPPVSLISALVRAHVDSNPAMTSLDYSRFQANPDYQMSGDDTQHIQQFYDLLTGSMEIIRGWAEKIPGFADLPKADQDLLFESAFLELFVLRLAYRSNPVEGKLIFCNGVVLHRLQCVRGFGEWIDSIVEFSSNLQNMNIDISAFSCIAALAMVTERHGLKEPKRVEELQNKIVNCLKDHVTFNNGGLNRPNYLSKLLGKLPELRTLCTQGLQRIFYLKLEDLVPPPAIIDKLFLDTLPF
Chain of Oxysterols receptor LXR-beta (Homo sapiens) (P55055 whole entry, looked up, the tested form may be a part): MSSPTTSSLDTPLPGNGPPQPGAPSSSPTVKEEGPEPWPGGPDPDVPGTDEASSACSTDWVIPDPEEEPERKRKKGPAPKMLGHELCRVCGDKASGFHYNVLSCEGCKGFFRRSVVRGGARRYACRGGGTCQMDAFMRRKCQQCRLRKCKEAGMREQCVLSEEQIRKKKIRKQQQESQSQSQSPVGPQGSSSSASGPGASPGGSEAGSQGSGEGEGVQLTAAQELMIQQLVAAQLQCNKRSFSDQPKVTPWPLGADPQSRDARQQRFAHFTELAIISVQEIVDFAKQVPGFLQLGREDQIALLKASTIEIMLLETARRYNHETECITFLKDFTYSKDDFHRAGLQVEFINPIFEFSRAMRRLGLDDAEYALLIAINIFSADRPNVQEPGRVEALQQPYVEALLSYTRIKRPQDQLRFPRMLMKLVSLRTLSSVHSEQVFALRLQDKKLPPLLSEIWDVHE
Chain of X-box-binding protein 1 (Homo sapiens) (P17861 whole entry, looked up): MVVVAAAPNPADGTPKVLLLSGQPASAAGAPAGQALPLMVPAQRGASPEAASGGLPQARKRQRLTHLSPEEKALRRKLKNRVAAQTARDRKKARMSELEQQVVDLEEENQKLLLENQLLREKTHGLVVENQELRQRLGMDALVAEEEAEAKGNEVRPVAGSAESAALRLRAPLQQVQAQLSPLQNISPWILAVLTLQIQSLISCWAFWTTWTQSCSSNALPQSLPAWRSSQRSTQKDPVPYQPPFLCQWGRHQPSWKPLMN
Chain of Transcriptional activator Myb (Homo sapiens) (P10242 whole entry, looked up): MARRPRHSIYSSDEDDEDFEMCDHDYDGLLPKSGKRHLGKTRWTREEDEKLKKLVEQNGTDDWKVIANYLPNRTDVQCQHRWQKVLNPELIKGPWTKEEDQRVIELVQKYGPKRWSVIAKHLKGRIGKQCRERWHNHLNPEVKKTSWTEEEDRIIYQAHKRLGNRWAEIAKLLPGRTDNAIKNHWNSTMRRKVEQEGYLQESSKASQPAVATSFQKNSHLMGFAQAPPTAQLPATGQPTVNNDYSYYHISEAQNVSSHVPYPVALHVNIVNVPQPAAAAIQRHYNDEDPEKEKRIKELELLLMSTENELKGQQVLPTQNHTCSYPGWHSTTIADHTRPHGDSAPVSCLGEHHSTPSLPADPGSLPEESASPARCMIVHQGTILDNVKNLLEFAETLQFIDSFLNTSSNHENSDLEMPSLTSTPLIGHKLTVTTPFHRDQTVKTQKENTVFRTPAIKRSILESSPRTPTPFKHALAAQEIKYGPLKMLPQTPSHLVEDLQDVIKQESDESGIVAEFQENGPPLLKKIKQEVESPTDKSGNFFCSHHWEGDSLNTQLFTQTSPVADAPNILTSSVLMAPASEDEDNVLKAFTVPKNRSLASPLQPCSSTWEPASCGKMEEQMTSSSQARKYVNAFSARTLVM
Chain of Bile acid receptor (Homo sapiens) (Q96RI1 whole entry, looked up, the tested form may be a part): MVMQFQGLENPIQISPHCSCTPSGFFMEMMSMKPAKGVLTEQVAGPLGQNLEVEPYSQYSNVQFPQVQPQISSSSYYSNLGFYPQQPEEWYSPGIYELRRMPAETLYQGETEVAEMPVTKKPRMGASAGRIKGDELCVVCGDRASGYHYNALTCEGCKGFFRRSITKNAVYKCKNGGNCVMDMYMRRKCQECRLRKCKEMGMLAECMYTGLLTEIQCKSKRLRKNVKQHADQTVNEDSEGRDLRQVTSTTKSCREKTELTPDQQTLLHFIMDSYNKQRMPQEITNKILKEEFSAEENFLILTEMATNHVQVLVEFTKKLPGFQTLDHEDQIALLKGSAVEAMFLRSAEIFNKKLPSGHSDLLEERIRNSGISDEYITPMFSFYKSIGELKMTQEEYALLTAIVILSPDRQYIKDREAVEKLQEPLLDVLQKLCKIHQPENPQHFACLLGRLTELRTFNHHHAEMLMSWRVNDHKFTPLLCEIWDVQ
Chain of Nuclear receptor subfamily 1 group I member 3 (Homo sapiens) (Q14994 whole entry, looked up, the tested form may be a part): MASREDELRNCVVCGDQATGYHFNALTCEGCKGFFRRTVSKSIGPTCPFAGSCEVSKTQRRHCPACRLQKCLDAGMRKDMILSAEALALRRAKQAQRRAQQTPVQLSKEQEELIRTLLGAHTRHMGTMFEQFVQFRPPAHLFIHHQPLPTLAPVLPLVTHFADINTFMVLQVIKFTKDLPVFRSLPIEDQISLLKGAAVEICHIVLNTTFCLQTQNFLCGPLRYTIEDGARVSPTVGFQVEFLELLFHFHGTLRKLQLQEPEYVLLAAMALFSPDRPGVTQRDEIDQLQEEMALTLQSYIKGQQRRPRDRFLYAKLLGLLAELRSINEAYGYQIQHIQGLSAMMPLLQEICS
Chain of Hepatocyte nuclear factor 4-alpha (Homo sapiens) (P41235 whole entry, looked up, the tested form may be a part): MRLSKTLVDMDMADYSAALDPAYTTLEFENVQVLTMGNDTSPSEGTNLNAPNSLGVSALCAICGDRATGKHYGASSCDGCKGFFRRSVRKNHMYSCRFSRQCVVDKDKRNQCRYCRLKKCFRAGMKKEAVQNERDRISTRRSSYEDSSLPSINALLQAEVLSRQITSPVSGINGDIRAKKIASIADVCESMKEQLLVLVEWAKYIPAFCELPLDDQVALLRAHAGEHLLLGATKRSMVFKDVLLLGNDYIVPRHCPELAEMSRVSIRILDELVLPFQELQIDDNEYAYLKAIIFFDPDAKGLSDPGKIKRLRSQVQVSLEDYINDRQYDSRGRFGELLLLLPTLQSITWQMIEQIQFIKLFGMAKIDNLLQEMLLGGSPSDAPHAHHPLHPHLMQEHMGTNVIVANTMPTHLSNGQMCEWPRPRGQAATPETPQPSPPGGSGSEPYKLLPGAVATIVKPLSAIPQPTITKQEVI

With `COc1cc(S(=O)(=O)O)c(C)cc1N=Nc1c(O)ccc2cc(S(=O)(=O)O)ccc12`, the outcome in [1], in assay [2], in assay [3], in assay [4], in assay [5] and in [6] was inactive. Further, the call in [7], in assay [8], in assay [9], in assay [10], in assay [11] and in assay [12] was inactive. Also, the call in assay [13] was inactive.
One may read the AC50 as the concentration at which the activity in the assay is half-maximal. With `C[Si]1(C)O[Si](C)(C)O[Si](C)(C)O[Si](C)(C)O1`, the molecule was classed as inactive in assay [1], in assay [2], in assay [3], in [4], in assay [5] and in [7]. Further, the result in assay [15], in assay [10], in [16], in assay [12] and in [13] was inactive. Moreover, the AC50 in assay [14] was 38.8 µM (active).
Turning to `COc1cc(/C=C/C(=O)CC(=O)/C=C/c2ccc(O)c(OC)c2)ccc1O`, the AC50 is 27.4 µM (active) in assay [1], 33.4 µM (active) in assay [4] and 33.4 µM (active) in assay [7]. Moreover, the call in assay [2], in assay [3], in [14], in assay [6], in assay [15] and in assay [17] was inactive. Further, the molecule was called inactive in assay [18], in assay [19], in assay [11], in [20], in assay [16] and in assay [12]. Also, the outcome in assay [13] was inactive.
As to `FC(F)(F)C(F)(F)C(F)(F)C(F)(F)C(F)(F)C(F)(F)CCI`, the result in assay [1], in assay [2], in assay [3], in [4], in [5] and in assay [14] was inactive. Besides, the molecule was classed as inactive in assay [7], in assay [18], in assay [19], in [16] and in [13].
`CCCCc1ccc2c(n1)[C@@H](c1ccc(OC)cc1C[C@H](C)C(=O)O)[C@H](C(=O)O)[C@H]2c1ccc2c(c1)OCO2`: the molecule was called inactive in assay [1], in [2], in [3], in [4], in [5] and in [7]. In addition, the outcome in assay [15], in [8], in [10], in assay [18], in assay [19] and in assay [16] was inactive. The molecule was called inactive in [13].
